Most compounds without a hit are left out; they make up all but 3.8% or so of the library.
FGF22 binding – FGF22 (human) thermal shift binding; recombinant FGF22 thermal shift, SYPRO orange fluorescence; percent of sucrose octasulfate shift, DMSO zero; activity (Tm shift, normalised), % at 9.99 µM; actives 1.5% (n = 340,000); AID 651658;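 active = mean Tm shift, scaled 0 neutral to 100 positive control, at about 1.3% or above, every replicate too, limit read from the data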
ADAM17 inh – inhibits human ADAM17; recombinant ADAM17, EDANS/DABCYL FRET peptide cleavage; inhibition, % at 6.95 µM; actives 0.83% (n = 370,000); AID 720648;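 active = inhibition above the mean of compounds lying between control limits plus 3 SD, set per campaign, cut at about 8.5% in these data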;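 also: 0% = DMSO-only wells as the low control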
rRNA inh HTS – inhibitors of bacterial rRNA selective over humanized ribosomes. E. coli WT GFP vs humanized-ribosome RFP mutants, fluorescence, 24 h; active compounds read low; DMSO median 0, no signal -100. GFP signal change (wild-type ribosome), % (no concentration beside the values). actives 1.6% (n = 350,000);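 active = significant combined selectivity score with lowered wild-type GFP, culture density cut under 30%, mutant RFP and density less affected; inactive = any of these conditions unmet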
proKLK7 act – activators of human kallikrein-7 zymogen; actives 0.9% (n = 370,000); purified proKLK7, EDANS-DABCYL substrate fluorescence; 100% is mature enzyme control, 0% vehicle; activation, % at 7 µM; P49862;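 active = activation above the mean of all tested compounds plus 3 SD, computed per campaign excluding outliers beyond control limits, cut at about 13% in these data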
ADAM10 inh – ADAM10 inhibition, QFRET primary screen | O14672 | recombinant ADAM10, EDANS/DABCYL FRET peptide cleavage, 3 h | inhibition, % at 7 µM | actives 0.62% (n = 370,000) | AID 720582;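 active = inhibition above a per-campaign cutoff equal to the mean of compounds falling between control-based bounds plus 3 SD, cut at about 20% in these data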;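 also: 0% = DMSO wells while the 100% control is not disclosed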
Target sequence (O14672 214-748 limits assumed): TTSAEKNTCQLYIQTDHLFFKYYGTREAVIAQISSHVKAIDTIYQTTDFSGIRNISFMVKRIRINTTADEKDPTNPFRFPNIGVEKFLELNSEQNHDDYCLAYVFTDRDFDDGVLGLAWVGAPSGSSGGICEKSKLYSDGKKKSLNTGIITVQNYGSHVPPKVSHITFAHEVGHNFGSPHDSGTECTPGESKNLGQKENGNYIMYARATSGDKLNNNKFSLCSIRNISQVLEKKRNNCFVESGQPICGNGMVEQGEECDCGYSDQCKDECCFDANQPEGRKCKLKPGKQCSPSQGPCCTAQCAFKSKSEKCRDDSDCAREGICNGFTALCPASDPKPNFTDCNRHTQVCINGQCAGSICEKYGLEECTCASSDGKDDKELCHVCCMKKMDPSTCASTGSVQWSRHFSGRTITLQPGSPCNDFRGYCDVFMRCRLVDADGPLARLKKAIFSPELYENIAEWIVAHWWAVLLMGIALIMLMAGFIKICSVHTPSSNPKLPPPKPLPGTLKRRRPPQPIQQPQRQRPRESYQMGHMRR
ADAM10 confirm – confirmation of inhibitors of human ADAM10 | ADAM10 QFRET peptide cleavage, EDANS fluorescence | inhibition, % at 6.95 µM | shares compounds with ADAM10 inh | AID 743208 | actives 1% (n = 2,100);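 active = inhibition above about 20% chosen separately for each screening run, limit read from the data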;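 also: 0% = DMSO wells and 100% = marimastat wells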
ADAM17 counter – ADAM17 inhibition, counter-screen for ADAM10 exosite hits. ADAM17 QFRET peptide cleavage, EDANS fluorescence. inhibition, % at 6.95 µM. shares compounds with ADAM10 inh. actives 0.5% (n = 2,100);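 active = mean triplicate inhibition above the solvent-only control wells' mean plus 3 SD, cut at about 12% in these data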;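 also: 0% = DMSO wells and 100% = marimastat wells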
ADAM10 counter – counter-screen for ADAM17 exosite inhibitors: inhibitors of human ADAM10; inhibition, % at 6.95 µM; actives 47% (n = 2,900); recombinant ADAM10, EDANS/DABCYL FRET peptide cleavage, 3 h; shares compounds with ADAM17 inh;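 active = mean inhibition over the triplicate runs exceeds the activity threshold set in the earlier primary screen, cut at about 20% in these data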;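 also: 0% = DMSO wells and 100% = marimastat wells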
ADAM17 confirm – human ADAM17 inhibition, confirmation; shares compounds with ADAM17 inh; recombinant ADAM17, EDANS/DABCYL QFRET peptide cleavage; inhibition, % at 6.95 µM; actives 65% (n = 2,900); AID 743257;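 active = mean inhibition across replicates above the hit cutoff set in the primary screen, cut at about 8.5% in these data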;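 also: 0% = DMSO wells and 100% = marimastat wells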
* hit, by the source's call.

What do the screens show for `Cc1nc2ccc(NS(=O)(=O)c3ccccc3Cl)cc2s1`?
FGF22 binding: 0; ADAM17 inh: -9; rRNA inh HTS: -5; proKLK7 act: 0; ADAM10 inh: -5

What do the screens show for `COc1ccc(NC(=O)CN(C)C(=O)/C=C/c2cn(-c3ccccc3)nc2-c2ccc(F)cc2)cc1`?
FGF22 binding: 0; ADAM17 inh: -7; rRNA inh HTS: 0; proKLK7 act: 0; ADAM10 inh: -9

Results for COc1ccc(CNC(=O)CN(Cc2ccc(Cl)cc2)S(=O)(=O)c2ccccc2)cc1 ?
ADAM17 inh: 18*; proKLK7 act: 0; ADAM10 inh: 24*; ADAM10 confirm: 1; ADAM17 counter: 0; ADAM10 counter: 19; ADAM17 confirm: 14*

What do the screens show for `COC(=O)[C@H]1[C@H](CO)[C@H]2Cn3c(ccc(-c4ccccc4F)c3=O)[C@H]2N1Cc1ccncc1`?
FGF22 binding: 0; rRNA inh HTS: 3

What do the screens show for `CN1CCS/C1=C/C=C1/SC(=S)N(Cc2ccccc2)C1=O`?
FGF22 binding: 0; ADAM17 inh: 8; rRNA inh HTS: -36; proKLK7 act: 0; ADAM10 inh: 16

Results for O=C(Nc1ccccc1)OCc1cc(-c2ccccc2Cl)on1 ?
ADAM17 inh: 9.0*; proKLK7 act: 0; ADAM10 inh: 27*; ADAM10 confirm: 9; ADAM17 counter: 3; ADAM10 counter: 36*; ADAM17 confirm: 17*

How did CCNC(=O)CSc1nc(-c2ccc(F)cc2)cs1 do in these assays?
FGF22 binding: 0; ADAM17 inh: -4; rRNA inh HTS: -2; proKLK7 act: 0; ADAM10 inh: -2

Results for Cc1ccc(S(=O)(=O)N(C)C[C@H]2OCCCC[C@@H](C)Oc3ccc(NC(=O)Nc4cccc5ccccc45)cc3C(=O)N([C@@H](C)CO)C[C@@H]2C)cc1 ?
FGF22 binding: 0; rRNA inh HTS: -2

What do the screens show for `CC(=O)c1ccc(N2CCC(c3cc(-c4ccc(Cl)cc4Cl)n[nH]3)CC2)c([N+](=O)[O-])c1`?
ADAM17 inh: 13*; proKLK7 act: 0; ADAM10 inh: 20*; ADAM10 confirm: 13; ADAM17 counter: 4; ADAM10 counter: 44*; ADAM17 confirm: 21*

How did O=C(/C=C/c1cccc([N+](=O)[O-])c1)NCc1ccccc1 do in these assays?
FGF22 binding: 42; ADAM17 inh: 3; rRNA inh HTS: 12; proKLK7 act: 0; ADAM10 inh: -3

How did COC(=O)C1=CC[C@@H](NC(=O)OC(C)(C)C)[C@H](O)[C@H]1O[Si](C)(C)C(C)(C)C do in these assays?
ADAM17 inh: 9.9*; ADAM10 inh: 22*; ADAM10 confirm: 1; ADAM17 counter: 0; ADAM10 counter: 5; ADAM17 confirm: 4

Results for COc1cc(/C=N/NC(=O)c2cc(-c3ccccc3)nc3ccccc23)ccc1O ?
FGF22 binding: 0; ADAM17 inh: 1; rRNA inh HTS: -3; proKLK7 act: -1; ADAM10 inh: 8

What do the screens show for `O=C(N[C@@H]1C=C[C@@H](CC(=O)N2CCc3ccccc3C2)O[C@H]1CO)C1CCOCC1`?
rRNA inh HTS: 6

How did COC(=O)[C@]12C[C@H](CC(=O)NCc3cccc(C(F)(F)F)c3)C(=O)N(Cc3ccco3)C1=C[C@H](C(C)C)O[C@@H]2C1CC1 do in these assays?
ADAM17 inh: 12*; proKLK7 act: -1; ADAM10 inh: 24*; ADAM10 confirm: 2; ADAM17 counter: 2; ADAM10 counter: 49*; ADAM17 confirm: 24*

Results for COC(=O)[C@]12C[C@H](CC(=O)NCc3cccc(C(F)(F)F)c3)C(=O)N(Cc3ccco3)C1=C[C@H](C(C)(C)C)O[C@@H]2C ?
ADAM17 inh: 10.0*; proKLK7 act: 0; ADAM10 inh: 22*; ADAM10 confirm: 6; ADAM17 counter: 1; ADAM10 counter: 42*; ADAM17 confirm: 21*

What do the screens show for `COc1ccc(OC)c(NC(=O)Nc2nc(CN(C)C)cs2)c1`?
FGF22 binding: 0; ADAM17 inh: -6; rRNA inh HTS: 12; proKLK7 act: -1; ADAM10 inh: -12

Results for COCCN=c1scc(-c2cc(OC)ccc2OC)n1/N=C/c1c[nH]c2ccccc12 ?
FGF22 binding: 0; ADAM17 inh: 11*; rRNA inh HTS: -7; proKLK7 act: 1; ADAM10 inh: 20*; ADAM10 confirm: 17; ADAM17 counter: 7; ADAM10 counter: 16; ADAM17 confirm: 12*

How did COC(=O)[C@]12C[C@H](CC(=O)NCc3cccc(C(F)(F)F)c3)C(=O)N(CCc3ccc(OC)c(OC)c3)C1=C[C@H](C1CCCC1)O[C@@H]2C do in these assays?
ADAM17 inh: 9.0*; proKLK7 act: 0; ADAM10 inh: 28*; ADAM10 confirm: 8; ADAM17 counter: 2; ADAM10 counter: 27*; ADAM17 confirm: 12*

Results for COc1ccc(CNC(=O)COC(=O)CCCOc2ccc(Cl)cc2Cl)cc1 ?
ADAM17 inh: 3; proKLK7 act: 0; ADAM10 inh: 10

How did COCc1cn(CC[C@H]2CC[C@@H](NC(=O)Nc3ccc(Cl)cc3)[C@@H](CO)O2)nn1 do in these assays?
FGF22 binding: 0; rRNA inh HTS: 2

How did CC(C)NC(=O)N1CC2(C1)[C@H](c1ccccc1)[C@H](CO)N2C(=O)C1CCCC1 do in these assays?
rRNA inh HTS: 3

How did CC(CCc1ccc(O)cc1)NC(c1ccccc1)c1ccc(Cl)cc1 (centres undefined) do in these assays?
FGF22 binding: -1; ADAM17 inh: 12*; rRNA inh HTS: -56; proKLK7 act: 0; ADAM10 inh: 28*; ADAM10 confirm: 6; ADAM17 counter: 2; ADAM10 counter: 29*; ADAM17 confirm: 24*

How did COc1ccc(S(=O)(=O)N(CC(=O)Nc2ccc(S(=O)(=O)N3CCOCC3)cc2)Cc2ccc(F)cc2)cc1 do in these assays?
ADAM17 inh: 9.4*; proKLK7 act: -1; ADAM10 inh: 32*; ADAM10 confirm: 7; ADAM17 counter: 2; ADAM10 counter: 41*; ADAM17 confirm: 16*

Assay outcomes (PubChem)
